Screening data from PubChem BioAssay.
Akt phos inh = HTS Assay for Inhibitors of Akt Phophorylation: Primary Screen. AID 651550, 2012. activity change, % for hits at 50 µM. Neuro2A IGF-stimulated pAkt S473 HTRF, 20 min; active compounds read low. 360,000 compounds, 0.32% hits; in the data active = activity change below about -80%; inconclusive = mostly about -51% to -80%; note: % is set by controls: 0 for no effect and ±100 for the full control effect
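Neuro2A cells in DMEM with 0.5% FBS, overnight at 37 deg C, given compound at single 50 µM final, then IGF (6 nM final) for 20 min at 37 deg C. Lysed; phospho-Akt Ser473 by HTRF after 24 h, 665/615 ratio.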
KCNH2 WT inh = qHTS for Inhibitors of KCHN2 3.1: Wildtype qHTS; activity change, % at 1.84 µM; U2OS, BacMam KCNH2, thallium flux FluxOr; active compounds read low; 340,000 compounds, 0.37% hits; Voltage-gated inwardly rectifying potassium channel KCNH2 (Homo sapiens), Q12809;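 active = maximum activity change below -70%; inconclusive = maximum activity change between -70% and -50%; inactive = maximum activity change above -50%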; note: % is set by controls: 0 for no effect and ±100 for the full control effect
Target sequence (Q12809 whole entry, looked up): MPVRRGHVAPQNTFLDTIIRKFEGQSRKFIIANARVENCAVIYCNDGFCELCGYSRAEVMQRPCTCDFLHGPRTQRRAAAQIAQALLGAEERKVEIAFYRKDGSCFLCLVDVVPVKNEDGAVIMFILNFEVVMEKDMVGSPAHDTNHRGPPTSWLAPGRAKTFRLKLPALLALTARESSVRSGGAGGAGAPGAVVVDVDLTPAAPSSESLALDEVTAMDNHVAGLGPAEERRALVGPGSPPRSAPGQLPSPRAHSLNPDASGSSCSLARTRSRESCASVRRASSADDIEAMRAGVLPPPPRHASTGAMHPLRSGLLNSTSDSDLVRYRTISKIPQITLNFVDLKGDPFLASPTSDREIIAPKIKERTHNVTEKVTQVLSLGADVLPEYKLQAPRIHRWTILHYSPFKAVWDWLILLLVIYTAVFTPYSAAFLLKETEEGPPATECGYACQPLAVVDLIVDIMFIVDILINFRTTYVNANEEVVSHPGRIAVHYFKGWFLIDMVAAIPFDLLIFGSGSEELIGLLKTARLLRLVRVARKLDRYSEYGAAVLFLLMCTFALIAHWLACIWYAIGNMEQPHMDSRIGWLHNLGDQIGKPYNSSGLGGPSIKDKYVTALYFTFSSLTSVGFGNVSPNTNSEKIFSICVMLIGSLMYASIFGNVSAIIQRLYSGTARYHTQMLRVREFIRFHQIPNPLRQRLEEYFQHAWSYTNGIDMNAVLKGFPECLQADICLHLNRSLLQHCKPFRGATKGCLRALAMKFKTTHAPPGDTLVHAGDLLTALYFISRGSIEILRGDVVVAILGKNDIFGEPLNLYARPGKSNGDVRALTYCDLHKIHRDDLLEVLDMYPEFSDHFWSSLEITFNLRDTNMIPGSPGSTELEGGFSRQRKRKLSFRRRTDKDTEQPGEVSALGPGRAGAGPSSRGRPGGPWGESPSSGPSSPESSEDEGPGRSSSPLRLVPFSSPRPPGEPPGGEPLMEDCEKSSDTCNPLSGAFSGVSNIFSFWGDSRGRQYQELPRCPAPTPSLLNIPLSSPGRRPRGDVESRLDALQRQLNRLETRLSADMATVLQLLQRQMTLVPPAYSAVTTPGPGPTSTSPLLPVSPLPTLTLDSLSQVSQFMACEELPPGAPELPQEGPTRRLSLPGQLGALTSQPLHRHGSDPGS
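U2OS cells transduced with wild-type KCNH2 virus are loaded with FluxOr dye for 45 min, and thallium flux is measured in kinetic reads before and after stimulation buffer. Rate constants are normalized to DMSO controls.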
KCNH2 3.1 inh = qHTS for Inhibitors of KCHN2 3.1: Mutant qHTS | activity change, % (tested at about 1.8 µM) | Potassium voltage-gated channel subfamily H member 2, brain isoform KCNH2 3.1 (human) | U2OS KCNH2 3.1, thallium flux FluxOr; active compounds read low | 340,000 compounds, 0.95% hits;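 active = maximum activity change below -70%; inconclusive = maximum activity change from -70% to -50%; inactive = maximum activity change above -50%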;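 note: thallium influx rate constant from kinetic fluorescence after stimulation buffer; % is set by controls: 0 for no effect and ±100 for the full control effect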
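Kinetic fluorescence (2 min after stimulation buffer) measures Tl+ influx through KCNH2 3.1 expressed by viral transduction in U2OS cells; the rate constant is normalized against DMSO controls serving as positive and negative references.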
GRP78 ERSR act = qHTS for Inducers of the Endoplasmic Reticulum Stress Response (ERSR) in Human Glioma: qHTS | U87-MG GRP78 promoter luciferase reporter, 16 h | Potency, µM, inactives show at the top dose activation, hits mostly activators | 420,000 compounds, 0.02% hits | AID 602332, 2012; active = well fitted activation curve with a large enough effect; inconclusive = small, poorly fitted or top-dose-only effect; inactive = no such curve, though single readings can be large or run the other way; note: potency is the fitted concentration of half-maximal effect; series mostly up to about 76 µM; % of control where 0% means no effect; nearly all actives have a fitted effect of over 35% in size
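Stably transfected U87-MG glioma cells carrying a GRP78-based luciferase sensor; 16 h compound incubation. Luminescence end-point read 10 min after Bright-Glo addition at room temperature.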
gsp agonist = qHTS for Agonist of gsp, the Etiologic Mutation Responsible for Fibrous Dysplasia/McCune-Albright Syndrome: qHTS | gsp mutant cells, cAMP HTRF, 30 min | Potency, µM (series often up to 76.9 µM), without a hit: top-dose activation (cAMP increase), actives largely listed as activators | 340,000 compounds, 0.13% hits; active = well fitted activation curve with a large enough effect; inconclusive = small, poorly fitted or top-dose-only effect, or another doubt; inactive = no such curve, though single readings can be large or run the other way; cell line not stated here;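 note: phosphodiesterase inhibitor Ro 20-1724 added with compounds to block cAMP breakdown; potency is the fitted concentration of half-maximal effect; nearly all actives have a fitted effect of over 60% in size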
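Cells stably selected in G418 were plated at 2000/well, grown 16-24 hr, then given compounds in DMSO with the PDE inhibitor […] (300 uM solution added) for 30 min at 37C; cAMP was read by HTRF.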
gsp antagonist = qHTS for Antagonists of gsp, the Etiologic Mutation Responsible for Fibrous Dysplasia/McCune-Albright Syndrome: qHTS; 340,000 compounds, 0.4% hits; gsp-mutant cells, cAMP HTRF, 30 min; Potency, µM (series often up to 76.9 µM), for the others: top-dose activity change, negative = inhibition, hits mostly inhibitors; calls by dose curve; cell line not stated here;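 note: intracellular cAMP measured with PDE inhibitor Ro 20-1724 present during compound exposure; potency is the fitted concentration of half-maximal effect; % is set by controls: 0 for no effect and ±100 for the full control effect; nearly all actives have a fitted effect of over 65% in size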
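Measurement of cellular cAMP by homogeneous time-resolved fluorescence following a 30 min compound exposure at 37C. The PDE inhibitor […] was present throughout; the assay buffer was DPBS with 0.05% BSA and 0.005% Tween 20.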
Numbers without * were called inactive; i = inactive; u = inconclusive; x = no result given; [ ] = dose if it differs, or a comment. This is a sample that favours compounds with a hit; in the whole collection about 1.6% have one here.

SMILES | Akt phos inh | KCNH2 WT inh | KCNH2 3.1 inh | GRP78 ERSR act | gsp agonist | gsp antagonist
CC[N+](CC)(CC)c1ccc(/C=C/c2ccc3ccccc3n2)cc1 | x | x | x | -8.2% | x | x
Cc1ccc(-c2nc3ncccc3o2)cc1NC(=O)c1cccs1 | i | 2.5 | 23.8 | 0.6% | 7.2% | 35.5µM*
Cc1cc(C)c(S(=O)(=O)N2CCCCC2)cc1N(C)S(=O)(=O)c1ccc(Cl)cc1 | i | 2.0 | 2.7 | -2.7% | -13.0% | -11.4%
CCOC(=O)C1=C(CC)Nc2ccccc2N=C1NC(=O)c1cc(C)on1 | i | -5.3 | -23.2 | 0.2% | -2.6% | -1.3%
C=CCn1c(SCC(=O)Nc2sccc2C(N)=O)nc2sc(CC)cc2c1=O | -111.1%* | 4.5 | 2.0 | -1.7% | 5.5% | -29.1%
Cc1cc(COc2ccccc2OCCN2CCN(C)CC2)no1 | -103.7%* | 17.3 | -6.3 | 0.7% | -30.0% | -0.7%
CC(C)C(NC(=O)c1ccoc1)c1nnc2n1CCN(C(=O)/C=C/c1ccc(F)cc1)CC2 (stereo not given) | x | x | x | -7.0% | x | x
C1CCC[C@H]2CCCN3CC[C@H](CCCCCC[C@@H]4CCCN5CC[C@H](CC1)OC45)OC23 | x | x | x | -2.7% | x | x
O=C(Nc1c(-c2ccccc2)nc2ccccn12)c1ccccc1 | i | 5.2 | 3.1 | -1.7% | -1.2%[15.4 µM] | -1.1%
COc1ccc(CC2(CO)CCN(Cc3ccc(NC(C)=O)cc3)CC2)cc1 | i | -1.8 | -22.9 | -1.2% | 10.5%[15.4 µM] | x
Cc1ccc(C(=O)NCCSc2c(C)[nH]c3ccccc23)cc1[N+](=O)[O-] | i | -18.7 | -14.6 | -2.7% | -39.2% | 35.5µM*
CSc1nc(N)c2ncn([C@@H]3O[C@H](COP(=O)(O)OP(=O)(O)O)C(O)[C@H]3O)c2n1 (stereo not given in full) | x | x | x | -1.1% | x | x
OCCC1CN(Cc2cccn2-c2nccs2)CCN1Cc1ccccc1 (stereo not given) | i | 13.7 | -40.7 | -2.2% | -21.7% | 7.3%
CCCCn1c(CCC)nc([N+](=O)[O-])c1Sc1ccc(Cl)cn1 | -114.4%* | -12.3 | 9.5 | -1.3% | 20.6% | -24.8%
COc1ccc(C(=O)N/C(=C\c2ccco2)C(=O)NCCCn2ccnc2)cc1 | i | -13.3 | -27.1 | -3.7% | 9.8% | 6.4%
COc1ccc(CNC(=O)CNC(C)c2ccc(F)cc2)cc1 (stereo not given) | i | -4.0 | -1.8 | -4.4% | 14.7% | -4.5%
CC(=O)CCc1ccc(OCCCCN2CCC(Cc3ccccc3)CC2)cc1 | i | 27.2 | -93.8* | -1.6% | 19.6%[15.4 µM] | -38.3%
Cc1cc(NC(=O)CSc2nc3ccccc3c(=O)n2Cc2ccccc2)no1 | i | 1.9 | -1.0 | -7.8% | -9.7% | 15.8%
Cc1cc(OCC(=O)N2CCc3ccccc3C2)c2c(-c3ccccc3)cc(=O)oc2c1 | i | -203.1* | -20.9 | 2.0% | 0.8% | 9.9%
CCN1CCN(c2cc(C)c3cc(NC(=S)N(C)Cc4ccccc4)ccc3n2)CC1 | i | -7.3 | -70.1* | -6.0% | u | 19.0%
Cc1cc(/C=C2\SC(=S)N(Cc3ccco3)C2=O)c(C)n1-c1cccnc1 | i | -13.2 | -49.0 | 4.2% | -26.0% | 1.6%
CCCCCCCNC(=O)C1(CC2CC(c3ccc(Cl)cc3)=NO2)CCN(C(=O)CCCCCBr)CC1 (stereo not given) | i | -88.8* | -82.6* | -3.5% | -11.1% | -12.5%
OC(COCc1ccc(Cl)cc1)CN1CCN(CC(O)COCc2ccc(Cl)cc2)CC1 (stereo not given) | i | 1.9 | -88.4* | -1.2% | 14.0% | 6.2%
Cc1ccc2nc(SCCCCOc3ccccc3)[nH]c2c1 | i | 11.4 | -6.4 | -4.3% | -4.0% | 39.8µM*
CCCCCc1cc(O)c2c(C)cc(=O)oc2c1 | i | 1.5 | -10.2 | -6.9% | u | 2.9%
SMILES | Akt phos inh | KCNH2 WT inh | KCNH2 3.1 inh | GRP78 ERSR act | gsp agonist | gsp antagonist
COCCCNC(=S)N(CCCN(C)C)Cc1cc2cc3c(cc2[nH]c1=O)OCCO3 | i | 0.6 | -14.5 | -3.2% | 13.4% | -5.1%
C[C@@H]1CN(Cc2ccc3c(c2)CN(Cc2cccc4c2OCO4)CCO3)C[C@H](C)O1 | x | x | x | -3.4% | x | x
CC(=O)c1ccc(N2CCN(C(=O)CCCCn3c(=O)[nH]c4ccccc4c3=O)CC2)cc1 | x | x | x | -3.3% | x | x
CCOc1ccc(/C=C2\SC(=O)N(CCNC(=O)C3COc4ccccc4O3)C2=O)cc1OC (stereo not given) | i | -14.1 | -4.0 | 1.3% | -5.0% | 28.2µM*
O=C(Nc1ccc(Br)c2ccccc12)c1ccc2ccccc2c1O | i | 6.3 | 0.5 | -3.5% | u | u
C[C@@H]1CCC(=O)N(C[C@@H](C)CSc2ccc(Br)cc2)CC1 | i | -1.4 | -112.5* | -2.7% | 0.7% | -5.2%
COc1cc(S(=O)(=O)NCc2ccccc2)ccc1Br | i | 17.8 | -0.7 | -1.4% | -31.6% | 7.1%
Nc1nonc1N/N=C\c1ccccc1 | i | -0.5 | -1.6 | -3.8% | -1.7%[15.4 µM] | -0.7%
O=C(CC(=O)c1ccccc1O)c1ccc(F)cc1 | i | -10.4 | -6.4 | 10.6% | u | 39.8µM*
CCCN(CCC)CC(C)(C)NS(=O)(=O)c1ccc(Cl)cc1 | i | 0.1 | -140.0* | -3.3% | 15.3%[15.4 µM] | 8.7%
CC(C)(C)c1ccc(CN2C3=NCCCN3c3ccccc32)cc1 | i | 11.0 | -79.7* | -10.5% | -3.2% | 4.1%
CC(C)c1ccc(/C=C2\SC(=S)N(CCC(=O)NCCCn3ccnc3)C2=O)cc1 | i | -1.1 | -77.4* | -6.0% | 4.3% | 4.8%
O=C(CCc1c[nH]c2ccccc12)OCC(=O)c1ccccc1 | i | -12.4 | -5.2 | 1.8% | 5.3% | x
Cc1nc2cc(NC(=O)Nc3cccc([N+](=O)[O-])c3)ccc2n1C | i | 1.6 | -74.6* | -2.1% | -16.0%[15.4 µM] | 1.5%
COc1ccc(NC(=O)c2ccc(Cl)nc2)cc1S(=O)(=O)N1CCCCC1 | i | 1.4 | -21.0 | -0.3% | -1.2%[15.4 µM] | 31.6µM*
Clc1cccc(-c2nnc(SC/C=C/c3ccccc3)n2Cc2ccco2)c1 | i | -16.8 | -97.7* | 2.6% | 4.6% | -14.6%
CN(C(=O)COC(=O)CCc1c[nH]c2ccccc12)C(c1ccccc1)c1ccccc1 | i | -5.5 | -80.5* | -0.9% | 3.5% | -5.8%
CN(Cc1ccno1)Cc1cn(C)nc1-c1ccc(Oc2ccccc2)cc1 | i | -8.3 | -2.6 | -1.0% | -1.1% | u
